The text below walks through data of publication PMC5540273 (PLoS ONE, 2017).

Among the test systems are AAK1; ABL1-nonphosphorylated; ABL1-phosphorylated; ABL2; ACVR1B; ACVR1; ACVR2A; ACVR2B; ACVRL1; ADCK4; AKT1; AKT2; AKT3; ALK; ANKK1.
Conditions in all cases: concentration: 1 μM, replicates: in singlicate; n = 1
Another test has as its system T1, ADCK3.
T1 construct: gene CABC1

A further test has as its system T2, AMPK-alpha1.
T2 construct: gene PRKAA1

The subject of a further test is T3, AMPK-alpha2.
T3 construct: gene PRKAA2

The test system of another test is T4, ARK5.
T4 construct: gene NUAK1

Another test has as its system T5, ASK1.
T5 construct: gene MAP3K5
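Note: KINOMEscan kinase panel screen.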

Take `O=C(Nc1ccccc1F)NC1CCN(c2ccnc(Nc3ccc(F)cc3)n2)CC1` [GSK1379800]: the “%Inh” value with AAK1 is 17%; in the test with ABL1-nonphosphorylated, 0%; in the test with ABL1-phosphorylated it was 0%; with ABL2 it was 12%; in the test with ACVR1B, 0%; in the test on ACVR1 it was 6%. Also, the “%Inh” value in the test on ACVR2A is given as 0%; in the test with ACVR2B, 0%; in the test on ACVRL1, 0%; with ADCK3, 1%; in the test on ADCK4, 64%; in the test with AKT1 it was 0%. The “%Inh” value in the test with AKT2 was determined as 11%; in the test with AKT3, 0%; with ALK, 17%; in the test with AMPK-alpha1, 14%; in the test with AMPK-alpha2, 0%; with ANKK1, 1%. Besides, the “%Inh” value in the test with ARK5 was determined as 0%; in the test on ASK1, 4%.

Consider `COc1cc(Nc2nccc(-c3c(-c4cccc(NC(=O)c5c(F)cccc5F)c4)nn4ccccc34)n2)cc(OC)c1OC` [GSK323521], for which the “%Inh” value stood at 44% in the test with AAK1; 52% in the test on ABL1-nonphosphorylated; 0% with ABL1-phosphorylated; 33% in the test with ABL2; 19% in the test on ACVR1B; 0% with ACVR1. For the same compound, the “%Inh” value in the test with ACVR2A is 7%; in the test with ACVR2B it was 15%; with ACVRL1, 25%; in the test with ADCK3 it was 10%; in the test on ADCK4 it was 0%; in the test with AKT1, 8%. The “%Inh” value came out at 0% with AKT2; 5% in the test on AKT3; 14% with ALK; 20% with AMPK-alpha1; 23% in the test with AMPK-alpha2; 13% in the test with ANKK1. The “%Inh” value in the test with ARK5 stood at 8%; in the test with ASK1, 5%.

For `COC(=O)Nc1nc2ccc(Oc3ccc(NC(=O)Nc4cc(C(F)(F)F)ccc4F)cc3)cc2n1C.Cl` [GW692089], the “%Inh” value in the test on AAK1 was determined as 0%; with ABL1-nonphosphorylated, 98.4%; in the test with ABL1-phosphorylated, 49%; with ABL2 it was 84%; in the test with ACVR1B, 0%; in the test on ACVR1, 0%. For the same compound, the “%Inh” value is 0% with ACVR2A; 0% in the test on ACVR2B; 0% in the test on ACVRL1; 0% in the test on ADCK3; 33% in the test on ADCK4; 0% in the test on AKT1. Besides, the “%Inh” value with AKT2 is recorded as 0%; in the test on AKT3, 0%; in the test with ALK, 3%; in the test on AMPK-alpha1, 0%; in the test with AMPK-alpha2, 22%; with ANKK1, 31%. The “%Inh” value was 16% with ARK5 and 40% with ASK1.

Consider `Cn1cc(-c2ccc3c(c2)CCN3C(=O)Cc2cccc(F)c2)c2c(N)ncnc21` [GSK2603358], for which the “%Inh” value with AAK1 is 18%; in the test on ABL1-nonphosphorylated, 58%; with ABL1-phosphorylated, 41%; in the test with ABL2, 35%; in the test with ACVR1B it was 0%; in the test on ACVR1, 0%. The “%Inh” value in the test with ACVR2A came to 0%; in the test on ACVR2B, 69%; with ACVRL1 it was 0%; in the test on ADCK3, 2%; with ADCK4, 35%; in the test with AKT1, 0%. Besides, the “%Inh” value in the test with AKT2 turned out to be 9%; in the test with AKT3, 0%; in the test on ALK, 20%; in the test with AMPK-alpha1 it was 7%; with AMPK-alpha2, 22%; in the test with ANKK1 it was 0%. In addition, the “%Inh” value was found to be 17% in the test with ARK5 and 11% in the test on ASK1.

Regarding `COc1cc(Nc2nccc(N3CCC(NC(=O)c4cc5ccccc5s4)C3)n2)cc(OC)c1OC` (stereo not drawn) [GSK1379760], the “%Inh” value amounted to 58% in the test on AAK1; 0% in the test on ABL1-nonphosphorylated; 0% in the test with ABL1-phosphorylated; 7% in the test on ABL2; 0% in the test with ACVR1B; 28% in the test on ACVR1. In addition, the “%Inh” value in the test with ACVR2A stood at 16%; in the test on ACVR2B, 11%; with ACVRL1, 0%; in the test with ADCK3 it was 0%; in the test with ADCK4, 26%; in the test with AKT1, 1%. Moreover, the “%Inh” value is 8% in the test with AKT2; 0% in the test with AKT3; 19% in the test with ALK; 45% with AMPK-alpha1; 30% with AMPK-alpha2; 12% in the test on ANKK1. Further, the “%Inh” value in the test with ARK5 came to 17%; in the test with ASK1, 20%.

As for `COc1cc2c(cc1OCCN1CCNCC1)ncc1c3ccc(C#N)cc3[nH]c21`, the “%Inh” value in the test on AAK1 was determined as 96.2%; with ABL1-nonphosphorylated it was 68%; in the test with ABL1-phosphorylated, 55%; in the test on ABL2 it was 8%; in the test with ACVR1B it was 0%; in the test on ACVR1 it was 0%. Further, the “%Inh” value in the test with ACVR2A is on record as 0%; in the test with ACVR2B, 0%; with ACVRL1, 0%; with ADCK3, 13%; in the test with ADCK4 it was 5%; in the test on AKT1, 0%. The “%Inh” value came out at 0% with AKT2; 0% in the test with AKT3; 26% in the test on ALK; 15% with AMPK-alpha1; 4% in the test with AMPK-alpha2; 37% with ANKK1. Further, the “%Inh” value with ARK5 turned out to be 22%; in the test with ASK1, 0%.

Turning to `Cl.Cl.NCC(C(=O)Nc1cc(Br)c(-c2ccnc3[nH]ccc23)s1)c1ccccc1` (stereo not drawn) [GSK1269851], the “%Inh” value in the test with AAK1 came to 78%; with ABL1-nonphosphorylated, 14%; in the test on ABL1-phosphorylated, 32%; in the test with ABL2, 35%; with ACVR1B, 67%; in the test on ACVR1 it was 47%. Besides, the “%Inh” value with ACVR2A is on record as 0%; with ACVR2B, 5%; in the test on ACVRL1 it was 0%; in the test with ADCK3, 65%; in the test with ADCK4, 95.7%; with AKT1, 61%. Moreover, the “%Inh” value in the test with AKT2 turned out to be 25%; in the test with AKT3, 66%; with ALK, 39%; with AMPK-alpha1, 0%; with AMPK-alpha2, 0%; in the test on ANKK1, 0%. Besides, the “%Inh” value in the test on ARK5 and with ASK1 was 0% in each case.

With `O=C(Nc1cccc(-c2nn3ccccc3c2-c2ccnc(Nc3cccc(C(F)(F)F)c3)n2)c1)c1c(F)cccc1F` [GSK292658], the “%Inh” value in the test on AAK1 was 0%; in the test on ABL1-nonphosphorylated it was 11%; in the test with ABL1-phosphorylated it was 0%; with ABL2, 21%; with ACVR1B it was 0%; with ACVR1 it was 0%. Moreover, the “%Inh” value in the test with ACVR2A, in the test on ACVR2B, in the test with ACVRL1, in the test on ADCK3, in the test with ADCK4 and in the test on AKT1 was 0% each time. Also, the “%Inh” value was 8% in the test with AKT2; 2% in the test with AKT3; 0% with ALK; 0% with AMPK-alpha1; 13% with AMPK-alpha2; 13% with ANKK1. Besides, the results for the “%Inh” value in the test on ARK5 and with ASK1 were 12% and 2%, respectively.

Consider `CC(C)c1nc(-c2cccc(NS(=O)(=O)c3c(F)cccc3F)c2F)c(-c2ccnc(Nc3ccc(N4CCOCC4)nc3)n2)s1` [GSK2008607], for which the “%Inh” value is reported as 0% in the test with AAK1; 99.8% with ABL1-nonphosphorylated; 99.3% in the test with ABL1-phosphorylated; 99.4% in the test with ABL2; 90.5% in the test with ACVR1B; 43% with ACVR1. Also, the “%Inh” value in the test with ACVR2A turned out to be 0%; in the test with ACVR2B, 86%; in the test on ACVRL1, 11%; in the test with ADCK3, 100%; with ADCK4 it was 100%; in the test on AKT1, 0%. The “%Inh” value in the test on AKT2 is listed as 0%; in the test with AKT3, 0%; with ALK, 28%; in the test on AMPK-alpha1 it was 97%; in the test with AMPK-alpha2 it was 98.8%; with ANKK1, 29%. Moreover, the “%Inh” value in the test with ARK5 and with ASK1 was 0% each time.
